HT1080-NT tox: qHTS for induction of synthetic lethality in tumor cells producing 2HG: qHTS for the HT-1080-NT fibrosarcoma cell line; Potency, µM (highest dose often 46.1 µM), without a hit: at the top dose activity, negative = less viability, usual class: cytotoxic; AID 686970, 2013; HT-1080-NT fibrosarcoma viability, CellTiter-Glo ATP luminescence, 48 h; actives 1.6% (n = 360,000);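 further: NT is the 2HG producing partner of a matched IDH1 knockdown line; potency means the concentration at half of the fitted maximal effect; 0% = DMSO-treated cells and -100% = media-only wells without cells; nearly all actives have a fitted effect of over 55% in size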
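Toxicity toward the 2HG-producing NT line was scored as %Activity, normalised to DMSO and no-cell wells, from CellTiter-Glo luminescence after 48 hours' treatment.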
HT1080 IDH1KD tx: qHTS for induction of synthetic lethality in tumor cells producing 2HG: qHTS for the HT-1080-IDH1KD cell line | HT-1080 IDH1 knockdown viability, ATP luminescence, 48 h | actives 2% (n = 360,000) | AID 686971, 2013 | Potency, µM (doses to about 46.1 µM), for inactives: top-dose activity, negative = toxicity, most hits filed as cytotoxic;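 further: potency means the concentration at half of the fitted maximal effect; 0% = DMSO wells and -100% = cell-free medium wells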
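After a 2 h attachment period, IDH1KD HT-1080 cells took pin-transferred compound for 48 h at 37 °C; ATP-based luminescence after 10 min room-temperature reagent incubation reported viability.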
DT40 TDP1 no CPT: qHTS for Inhibitors of human tyrosyl-DNA phosphodiesterase 1 (TDP1): qHTS in cells in absence of CPT | DT40 Tdp1-/- hTDP1 cells, no CPT, ATP luminescence, 48 h | Potency, µM (doses to about 46.2 µM), for inactives: at the highest dose activity change, negative = growth inhibition, hits mostly inhibitors | actives 15% (n = 420,000) | AID 686978, 2013; further: potency means the concentration at half of the fitted maximal effect; nearly all actives have a fitted effect of over 55% in size
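Chicken DT40 Tdp1-/- cells stably complemented with human TDP1 were seeded at 400 cells/well with DMSO in place of 20 nM camptothecin. After compound pinning, cells grew at least 48 hr at 37 °C; viability read by CellTiter-Glo luminescence.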
ELG1 repair inh: qHTS screen for small molecules that inhibit ELG1-dependent DNA repair in human embryonic kidney (HEK293T) cells expressing luciferase-tagged ELG1 | HEK293T ELG1-luciferase reporter, luminescence, 16 h; DNA damage induced by 5-fluorouridine | Potency, µM (highest dose often 46.1 µM), for inactives: at the highest dose activity change, negative = inhibition, usual class: inhibitors | actives 2.3% (n = 330,000); further: potency means the concentration at half of the fitted maximal effect; nearly all actives have a fitted effect of over 55% in size
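Reporter activity after DNA damage by 5-fluorouridine is monitored. Compound-treated cells incubate 16 hr at 37 °C, then ONE-Glo is added for 30 min before luminescence reading.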
TDP1 cell CPT: qHTS for Inhibitors of human tyrosyl-DNA phosphodiesterase 1 (TDP1): qHTS in cells in presence of CPT | chicken DT40 Tdp1-/-;hTDP1 cells + 20 nM CPT, ATP luminescence, 48 h | Potency, µM (top dose mostly 46.2 µM), for the others: top-dose activity change, negative = growth inhibition, usual class: inhibitors | actives 12% (n = 420,000); further: potency means the concentration at half of the fitted maximal effect; nearly all actives have a fitted effect of over 55% in size
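Chicken DT40 Tdp1-/- cells complemented with human TDP1, 400 cells/well, exposed to compounds plus 20 nM camptothecin for at least 48 h at 37 C; viability read as ATP content by CellTiter-Glo luminescence.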
IL-1B inflam inh: qHTS for Inhibitors of Inflammasome Signaling: IL-1-beta AlphaLISA Primary Screen; THP-1 LPS/ATP IL-1B secretion, AlphaLISA, 16 h; hits give low values; activity change, % at 57.5 µM; actives 4.7% (n = 360,000); in the data active means activity change below about -50%; inconclusive means mostly about -30% to -49%
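THP-1 cells pretreated 1 hr with compounds (up to 57.5 uM final), then stimulated with LPS (250 ng/mL final) plus ATP (1.25 mM final); secreted IL-1B measured by AlphaLISA after 16 hr, decreased signal indicating inhibition.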
* hit, by the source's call; u = inconclusive; x = no result given; [ ] = another dose, or the depositor's remark. The list is not random: actives were taken first. Their share in the collection is about 19%. Unless noted, the call rests on the fitted dose curve; in most records, active means well fitted curve in the direction sought with a large enough effect; inconclusive means small, poorly fitted or top-dose-only effect, or another doubt; inactive means no such curve, though single readings can be large; an effect the other way counts as inactive or inconclusive. Unless noted, on the % scale 0 is the no-effect control and ±100 the full control effect.

SMILES	HT1080-NT tox	HT1080 IDH1KD tx	DT40 TDP1 no CPT	ELG1 repair inh	TDP1 cell CPT	IL-1B inflam inh
Cc1c(Br)cccc1NC(=O)C1(C)CCN1Cc1ccc(OC(C)C)cc1 (centres undefined)	-24.9%	3.5%	u	x	-6.4%	57.0
Cc1ccc(CSCCNS(=O)(=O)c2ccccc2)cc1	-5.2%	-3.1%	29.1µM*	2.5%	-23.1%	0.0
CCC(=O)N1CCN(c2ccnc3cc(Cl)ccc23)CC1	-7.9%	2.2%	u	-16.0%	u	-8.3
Cc1cc(C)c2c(CCl)cc(=O)oc2c1	u	1.3µM*	0.92µM*	-8.7%	0.92µM*	x
Cc1ccc(N(C)S(=O)(=O)c2ccc(-c3cc(C)no3)s2)cc1	-25.7%	u	-82.7%	-23.1%	6.51µM*	3.8
COCCNc1oc(/C=C/c2ccc(F)cc2)nc1S(=O)(=O)c1ccccc1	16.0%	-0.1%	-22.8%	8.7%	-28.6%	u
COc1ccccc1/C=N/NC(=O)C(=O)Nc1ccccc1OC(F)(F)C(F)F	9.5%	9.6%	u	-1.0%	u	-1.7
Cc1ccc(CSCC(=O)N(C)CC(=O)Nc2c(Cl)cccc2Cl)cc1	-8.4%	-4.1%	u	u	18.4µM*	-12.1
CC(=O)Nc1ccc(-c2ccnc3c2CC(C(=O)NCc2ccccc2)O3)cc1 (centres undefined)	u	u	0.0184µM*	x	0.0231µM*	60.1
O=C(OCCCc1cc2ccccc2c(=O)o1)c1ccc2c(c1)OCO2	-0.6%	-1.0%	u	1.0%	-10.4%	37.7
Cc1ccc2c(c1)S(=O)(=O)N(C)C(c1ccccc1)=C2	2.4%	10.3%	u	x	18.4µM*	-15.8
COc1cc(-c2cc3n(C)c(C)c(CCC(=O)NC4CCC(C)CC4)c(=O)n3n2)cc(OC)c1OC (centres undefined)	x	x	13µM*	x	14.6µM*	x
CN1CCC(CN2c3ccccc3Sc3ccccc32)C1 (centres undefined)	x	x	11.9µM*	x	18.8µM*	x
COc1ccc(C2NC(=O)N(C)C3=C2C(=O)N(c2ccc(F)cc2)C3)cc1 (centres undefined)	x	x	-27.7%	x	10.3%	x
CCN(CCCNC(=O)CN1N=C(c2ccc(C)cc2)CCC1=O)c1ccccc1	x	x	23.1µM*	x	u	x
O=C(CSCC(=O)Nc1nc(-c2ccc3c(c2)OCO3)cs1)Nc1nccs1	9.7%	0.2%	25.9µM*	-16.8%	11.6µM*	-14.5
NC(=O)c1ccc(/C=N/O)nc1	4.0%	6.7%	-3.6%	11.8%	7.2%	21.6
O=C(O)c1c(C(=O)O)c(-c2ccc(Cl)c(Cl)c2)n2c1CSC2	20.8%	20.6%	5.6%	-0.9%	0.8%	7.2
Cc1cccc(NC(c2ccccc2F)c2ccc3ccc(C)nc3c2O)n1 (centres undefined)	x	x	23.1µM*	x	u	x
COc1cc(=O)n2c(c1C(=O)NCc1ccco1)CCN(Cc1cccc(Cl)c1)CC2	x	x	-25.6%	x	14.0%[9.04 µM]	x
CCN(CC)CCNC(=O)c1c(O)c2cccc3c2n(c1=O)CCC3	-28.5%	u	u	22.1%	u	6.4
CCCCCn1c(=O)[nH]c2cc(C(=O)NC3CCN(Cc4ccccc4)CC3)ccc2c1=O	13.2%	12.3%	u	x	u	35.7
COc1cc(NC2c3ccccc3C(=O)N2Cc2ccccc2Cl)cc(OC)c1OC (centres undefined)	3.0%	4.8%	-28.4%	-6.6%	-17.6%	10.8
Cc1ccc(C(=O)C=Cc2cccc(C)c2)cc1	u	u	18.4µM*	x	u	-23.7
CCOC(=O)c1oc2ccc(Br)cc2c1COC(=O)C1=COCCO1	-0.3%	5.2%	-27.1%	u	-2.3%	9.5
SMILES	HT1080-NT tox	HT1080 IDH1KD tx	DT40 TDP1 no CPT	ELG1 repair inh	TDP1 cell CPT	IL-1B inflam inh
COc1ccc(C)cc1NC(=O)c1cc2c(=O)n3cccc(C)c3nc2s1	x	x	-2.8%	x	1.8%	x
CCOC(=O)c1ccc2c(c1)N(Cc1cccc(C(F)(F)F)c1)C(=O)c1ccccc1S2(=O)=O	x	x	16.4µM*	x	u	x
C[C@@H]1O[C@@H](O[C@@H]2[C@@H](O)[C@H](OCCc3ccc(O)c(O)c3)O[C@H](CO)[C@H]2OC(=O)/C=C/c2ccc(O)c(O)c2)[C@H](O)[C@H](O)[C@H]1O	11.5%	4.9%	-0.8%	14.2%	-13.9%	2.6
Cc1ccc(CNC(=O)CSc2nc3ccsc3c(=O)n2-c2ccc(C(=O)O)cc2)cc1	x	x	3.9%	x	18.1%	x
Cc1ccsc1/C=C1/SC(N2CC(C)OC(C)C2)=NC1=O (centres undefined)	12.1%	8.5%	20.6µM*	-28.5%	u	-16.7
CN(C)c1ccc(CNC(=O)CN2C(=O)C3CCCCN3c3ccc(C(=O)N4CCCC4)cc32)cc1 (centres undefined)	x	x	u	x	23.1µM*	x
O=C(NC1CCN(Cc2ccc(Cl)cc2Cl)CC1)c1ccccc1	2.7%	0.7%	18.4µM*	13µM*	20.6µM*	-50.1*
COc1ccc(NC(=O)c2cc(C3CCCCN3S(=O)(=O)c3ccccc3)on2)c(C)c1 (centres undefined)	-9.8%	-20.2%	8.2µM*	x	u	-1.7
COc1ccc(C(C(=O)Nc2c(C)cccc2C)n2c(=O)c(-c3ccco3)nc3ccccc32)cc1 (centres undefined)	-17.0%	-8.4%	u	x	u	-3.3
Cc1ccc(N2CCN(C(=O)c3cccs3)CC2)cc1C	14.1%	-3.7%	-26.1%	-6.7%	-1.1%	-7.4
CCN(C(=O)CCN1C(=O)S/C(=C\c2ccccc2)C1=O)C1CCS(=O)(=O)C1 (centres undefined)	1.2%	4.2%	u	1.9%	16.4µM*	-23.5
COc1ccc2c(c1)OC(C)CN(CCNC(=O)c1cc3cc(F)ccc3[nH]1)C2 (centres undefined)	x	x	u	x	6.5%[9.04 µM]	x
COc1cc(C(=O)Nc2ccccc2-c2nc(-c3ccccc3)no2)cc(OC)c1OC	x	x	-25.9%	x	-19.6%	x
CC(=O)c1ccccc1NC(=O)COC(=O)c1c(C)nn(-c2ccccc2)c1C	-3.6%	-11.0%	14.6µM*	0.4%	u	u
O=C(COC(=O)c1ccccc1NC(=O)c1ccccc1)c1cccc([N+](=O)[O-])c1	9.2%	7.2%	-0.1%	-3.0%	-5.1%	0.2
O=S(=O)(c1ccc(Br)c2ccccc12)N1CCCC1	1.3%	-27.0%	-25.7%	-7.1%	4.0%	-2.8
O=C(COC(=O)COc1ccc(Cl)cc1Br)NC1CCCC1	-0.2%	11.8%	1.7%	x	-18.3%	9.1
